Measurements taken from PubChem BioAssay AID1159580 (chemical genetic matrix, 2015).
About 2,000 (36%) of roughly 5,500 compounds were called active. Inconclusive results (about 18%) are left out. Rule as the data show it: active = normalized growth mostly below about 0.91 (no sharp cut-off); inconclusive = no clear call, values can overlap the other calls; inactive = mostly above about 0.92. Some of the results follow.

Assay: chemical genetic growth profiling, strain panel (AID 1159580);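 also: tested at 20 µM; growth read once vehicle control cultures reached saturation at 30 °C; 1 = growth at the plate median or of vehicle wells; lower values mean less growth of the strain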
Conditions: S. cerevisiae deletion strains, growth OD

Measured: normalized growth

Cc1nc(-c2cccnc2)nc(NCc2ccccc2)c1Cl
inactive: locus YAR019C, strain CDC15, active compounds read low 0.943 | locus YBL105C, strain PKC1, active compounds read low 0.945 | locus YBR135W, strain CKS1, active compounds read low 0.941 | locus YBR136W, strain MEC1, active compounds read low 0.919 | locus YBR160W, strain CDC28, active compounds read low 0.955 | locus YDL017W, strain CDC7, active compounds read low 0.943 | locus YDL028C, strain MPS1, active compounds read low 0.926 | locus YDL101C, strain DUN1, active compounds read low 0.938 | locus YDL108W, strain KIN28, active compounds read low 0.924 | locus YDL132W, strain cdc53, active compounds read low 0.939 | locus YDL214C, strain PRR2, active compounds read low 0.866 | locus YDR052C, strain DBF4, active compounds read low 0.945 | locus YDR054C, strain cdc34, active compounds read low 0.933 | locus YDR226W, strain ADK1, active compounds read low 0.951 | locus YDR477W, strain SNF1, active compounds read low 0.887 | locus YER123W, strain YCK3, active compounds read low 0.784 | locus YER133W, strain GLC7, active compounds read low 0.853 | locus YFL009W, strain cdc4, active compounds read low 0.932 | locus YFL029C, strain CAK1, active compounds read low 0.941 | locus YFR003C, strain YPI1, active compounds read low 0.943 | locus YFR019W, strain FAB1, active compounds read low 0.946 | locus YFR028C, strain CDC14, active compounds read low 0.931 | locus YGR040W, strain KSS1, active compounds read low 0.841 | locus YGR052W, strain FMP48, active compounds read low 0.937 | locus YGR092W, strain DBF2, active compounds read low 0.8 | locus YHR030C, strain SLT2, active compounds read low 0.936 | locus YHR079C, strain IRE1, active compounds read low 0.887 | locus YHR082C, strain KSP1, active compounds read low 0.935 | locus YHR205W, strain SCH9, active compounds read low 0.886 | locus YIL147C, strain SLN1, active compounds read low 0.929 | locus YJL095W, strain BCK1, active compounds read low 0.923 | locus YJL128C, strain PBS2, active compounds read low 0.907 | locus YJL157C, strain FAR1, active compounds read low 0.877 | locus YJR016C, strain ILV3, active compounds read low 0.935 | locus YJR066W, strain TOR1 (second series), active compounds read low 0.884 | locus YJR066W, strain TOR1, active compounds read low 0.922 | locus YKL048C, strain ELM1, active compounds read low 0.94 | locus YKL067W, strain YNK1, active compounds read low 0.89 | locus YKL101W, strain HSL1, active compounds read low 0.892 | locus YKL193C, strain SDS22, active compounds read low 0.937 | locus YKL203C, strain TOR2, active compounds read low 0.923 | locus YLR133W, strain CKI1, active compounds read low 0.913 | locus YLR403W, strain SFP1, active compounds read low 0.849 | locus YML070W, strain DAK1, active compounds read low 0.847 | locus YMR001C, strain CDC5, active compounds read low 0.938 | locus YMR205C, strain PFK2 (second series), active compounds read low 0.897 | locus YMR277W, strain FCP1, active compounds read low 0.943 | locus YNL006W, strain LST8, active compounds read low 0.954 | locus YNL020C, strain ARK1, active compounds read low 0.885 | locus YNL161W, strain CBK1, active compounds read low 0.952 | locus YNL183C, strain NPR1, active compounds read low 0.898 | locus YNL207W, strain RIO2, active compounds read low 0.922 | locus YNL222W, strain SSU72, active compounds read low 0.942 | locus YNL307C, strain MCK1 (second series), active compounds read low 0.899 | locus YOL078W, strain AVO1, active compounds read low 0.941 | locus YOL136C, strain PFK27, active compounds read low 0.877 | locus YOR061W, strain CKA2, active compounds read low 0.89 | locus YOR119C, strain RIO1, active compounds read low 0.889 | locus YOR231W, strain MKK1, active compounds read low 0.9 | locus YOR329C, strain SCD5, active compounds read low 0.948 | locus YPL031C, strain PHO85, active compounds read low 0.82 | locus YPL153C, strain RAD53, active compounds read low 0.841 | locus YPL204W, strain HRR25, active compounds read low 0.856 | locus YPL209C, strain IPL1, active compounds read low 0.942 | locus YPL256C, strain CLN2, active compounds read low 0.908 | locus YPR025C, strain CCL1, active compounds read low 0.951 | locus YPR106W, strain ISR1, active compounds read low 0.953 | locus YPR111W, strain DBF20, active compounds read low 0.942 | strain NNK1, active compounds read low 0.94 | strain TSCII, active compounds read low 0.934
active: locus YLR113W, strain HOG1, active compounds read low 0.846
